Drawing on PubChem BioAssay (EPA / NIEHS), this text covers outcome and AC50 for 24 compounds.

SMILES strings stand for the structures. Records with an inconclusive call do not appear. Active and inactive are the calls of the source. The calls were made as follows: active = hit-call score of the fitted dose curve at least 0.9, where 1 is the maximum; inconclusive = response in the unintended direction; inactive = score below 0.9.

The AC50 is the midpoint of the concentration-response curve, whichever way the signal moves.

Sequence of Muscarinic acetylcholine receptor M5 (Homo sapiens) (P08912 whole entry, looked up): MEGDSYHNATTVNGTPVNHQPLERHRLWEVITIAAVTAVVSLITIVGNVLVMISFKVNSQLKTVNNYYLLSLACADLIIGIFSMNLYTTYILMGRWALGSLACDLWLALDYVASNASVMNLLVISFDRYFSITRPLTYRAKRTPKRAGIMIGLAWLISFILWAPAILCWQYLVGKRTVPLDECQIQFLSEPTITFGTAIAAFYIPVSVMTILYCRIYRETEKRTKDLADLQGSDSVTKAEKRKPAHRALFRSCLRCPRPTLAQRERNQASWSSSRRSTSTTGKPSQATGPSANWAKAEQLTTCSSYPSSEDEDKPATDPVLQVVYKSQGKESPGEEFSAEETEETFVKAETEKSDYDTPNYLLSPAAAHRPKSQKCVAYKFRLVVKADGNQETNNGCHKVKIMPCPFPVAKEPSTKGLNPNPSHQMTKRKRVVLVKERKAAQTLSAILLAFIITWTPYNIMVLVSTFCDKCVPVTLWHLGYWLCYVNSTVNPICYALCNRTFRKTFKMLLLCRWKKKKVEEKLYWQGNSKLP
Sequence of human Opioid Receptor Delta 1 (Opiate D1), OPRD1 (gene 4985) (P41143 whole entry, looked up): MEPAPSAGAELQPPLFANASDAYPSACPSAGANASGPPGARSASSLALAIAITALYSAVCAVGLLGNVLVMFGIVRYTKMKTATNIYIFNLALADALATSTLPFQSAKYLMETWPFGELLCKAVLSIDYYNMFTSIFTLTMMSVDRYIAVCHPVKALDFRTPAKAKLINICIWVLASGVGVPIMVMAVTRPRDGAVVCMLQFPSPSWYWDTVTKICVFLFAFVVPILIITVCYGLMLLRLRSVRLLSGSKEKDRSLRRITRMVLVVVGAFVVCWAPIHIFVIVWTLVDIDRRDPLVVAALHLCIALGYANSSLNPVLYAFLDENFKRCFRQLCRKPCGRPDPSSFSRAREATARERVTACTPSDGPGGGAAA
Sequence of human Neuropeptide Receptor Y1 (NPY1), NPY1R (gene 4886) (P25929 whole entry, looked up): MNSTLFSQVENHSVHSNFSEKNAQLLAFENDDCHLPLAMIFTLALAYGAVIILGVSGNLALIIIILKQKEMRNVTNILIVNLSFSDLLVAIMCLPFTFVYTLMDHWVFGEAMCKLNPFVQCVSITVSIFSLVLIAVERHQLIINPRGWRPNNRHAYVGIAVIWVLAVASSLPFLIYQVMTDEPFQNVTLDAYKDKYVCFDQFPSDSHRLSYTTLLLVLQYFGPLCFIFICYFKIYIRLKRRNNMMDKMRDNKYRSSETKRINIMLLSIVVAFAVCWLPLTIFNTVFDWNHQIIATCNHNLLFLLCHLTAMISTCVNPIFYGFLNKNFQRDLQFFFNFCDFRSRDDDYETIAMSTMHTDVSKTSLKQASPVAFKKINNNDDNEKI
Sequence of Neuropeptide Y receptor type 2 (Homo sapiens) (P49146 whole entry, looked up): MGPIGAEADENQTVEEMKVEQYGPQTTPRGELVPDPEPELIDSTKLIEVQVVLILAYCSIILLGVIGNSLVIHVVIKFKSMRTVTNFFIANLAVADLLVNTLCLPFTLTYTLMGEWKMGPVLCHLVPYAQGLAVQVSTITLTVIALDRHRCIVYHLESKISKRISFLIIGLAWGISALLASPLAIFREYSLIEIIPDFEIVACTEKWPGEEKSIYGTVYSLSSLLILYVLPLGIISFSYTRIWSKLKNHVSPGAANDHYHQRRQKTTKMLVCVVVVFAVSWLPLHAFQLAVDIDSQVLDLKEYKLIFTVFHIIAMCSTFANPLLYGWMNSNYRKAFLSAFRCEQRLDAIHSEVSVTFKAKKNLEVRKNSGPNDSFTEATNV

One test deals with Muscarinic acetylcholine receptor M5 (Homo sapiens) (UniProt P08912). The test can be described thus: NVS_GPCR_hM5: NovaScreen (NVS) G Protein-Coupled Receptor Assay for human Muscarinic, M5 Receptor (AID 2283275). In outline:
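Radioligand displacement on CHO-derived membrane preparations, 1 h, filter-based scintillation counting. Single-concentration duplicate screen at 25 uM; hits (e.g. 30% inhibition) retested in singleton concentration-response up to 50 uM. Loss of binding fitted versus DMSO.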
Consider `c1ccc(C2CO2)cc1` (stereo unspecified), for which the outcome was inactive.
Regarding `CCC[CH2][Sn]([Cl])([CH2]CCC)[CH2]CCC`, the outcome was inactive.
With `[Cl-].[Cl-].[Hg+2]`, the AC50 was 0.428 µM (active).
As for `O=C(Oc1ccc(Br)cc1)N1CCN2CCC1CC2`, the AC50 is 15.7 µM (active).
On the same count and under the same terms, the result for `CCOC(=O)[C@]1(c2ccccc2)Oc2ccccc2[C@@H]1N` reads 4.93 µM (active).

In another test the target is human Neuropeptide Receptor Y1 (NPY1), NPY1R (gene 4886) (UniProt P25929). The test can be described thus: NVS_GPCR_hNPY1: NovaScreen (NVS) G Protein-Coupled Receptor Assay for human Neuropeptide Receptor Y1 (NPY1) (AID 2283276). The method, boiled down:
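Cell-free radioligand binding using receptor extracted from SK-N-MC cells, 1 h incubation, filter-based scintillation counting. Primary screen single concentration 25 uM in duplicate; actives followed in concentration series. Loss of bound signal scored versus DMSO.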
`CCCCCCCCn1sccc1=O`: the AC50 was 6.28 µM (active).
On to `CCC[CH2][Sn]([Cl])([CH2]CCC)[CH2]CCC`, for which the half-maximal activity concentration (AC50) is 1.58 µM (active).
The same measure, in the same setting: with `[Cl-].[Cl-].[Hg+2]` the figure was 14.7 µM (active).
In the case of `Cc1cccc(N)c1N`, the outcome was inactive.
On the same count and under the same terms, with `CCOc1cccc(C2(N3CCN(c4ccccc4)CC3)CCC(C)CC2)c1` (stereo unspecified) the entry was “inactive”.

In the next test the target is Neuropeptide Y receptor type 2 (Homo sapiens) (UniProt P49146). The test can be described thus: NVS_GPCR_hNPY2: NovaScreen (NVS) G Protein-Coupled Receptor Assay for human Neuropeptide Receptor Y2 (NPY2) (AID 2283277). The method, boiled down:
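Radioligand binding on membranes extracted from SK-N-MC cells, cell-free, read 1 h after dosing by filter-based scintillation counting. Loss of signal vs DMSO. Primary screen in duplicate at 25 uM; actives followed up in concentration-response up to 50 uM.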
Regarding `CCC[CH2][Sn]([Cl])([CH2]CCC)[CH2]CCC`, the AC50 was 10.3 µM (active).
For `[Cl-].[Cl-].[Hg+2]`, the AC50 is 8.85 µM (active).
For the compound `COC(=O)Nc1nc2ccccc2[nH]1`, the result was inactive.

The target in another test is human Neurokinin, NK2 Receptor, TACR2 (gene 6865) (UniProt P21452). The test can be described thus: NVS_GPCR_hNK2: NovaScreen (NVS) G Protein-Coupled Receptor Assay for human Neurokinin, NK2 Receptor (AID 2283278).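 Also: actives reduce bound radioligand signal relative to DMSO baseline.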 In outline: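 Cell-free radioligand binding using receptor protein extracted from CHO cells; readings taken 4 hours after chemical dosing by filter-based scintillation counting. Primary screen ran single concentration (25 uM) in duplicate; actives followed up in concentration series, loss-of-signal versus DMSO baseline.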
Sequence of human Neurokinin, NK2 Receptor, TACR2 (gene 6865) (P21452 whole entry, looked up): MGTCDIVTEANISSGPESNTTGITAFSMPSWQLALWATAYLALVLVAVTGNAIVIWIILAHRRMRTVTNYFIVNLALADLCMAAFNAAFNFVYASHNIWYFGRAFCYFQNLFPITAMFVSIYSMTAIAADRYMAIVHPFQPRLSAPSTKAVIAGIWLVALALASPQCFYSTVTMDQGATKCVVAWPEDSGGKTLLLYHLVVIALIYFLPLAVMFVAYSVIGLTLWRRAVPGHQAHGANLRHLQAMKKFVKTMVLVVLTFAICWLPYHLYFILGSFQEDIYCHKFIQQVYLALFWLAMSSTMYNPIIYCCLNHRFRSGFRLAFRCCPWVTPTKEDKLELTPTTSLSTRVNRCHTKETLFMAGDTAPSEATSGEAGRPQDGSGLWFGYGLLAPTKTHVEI
With `CCC[CH2][Sn]([Cl])([CH2]CCC)[CH2]CCC`, the AC50 is 1.08 µM (active).
Take `O=[N+]([O-])C(Br)(CO)CO`: the concentration at half-maximal activity (AC50) was 1.21 µM (active).
On to `N#CC(Br)(Br)C(N)=O`, for which the compound was called inactive.
In the case of `COP(=S)(OC)SCN1C(=O)c2ccccc2C1=O`, the half-maximal activity concentration (AC50) was 8.63 µM (active).
On the same count and under the same terms, the result for `[Cl-].[Cl-].[Hg+2]` reads 0.838 µM (active).
Regarding `Cc1cccc(N)c1N`, the call was inactive.
As for `CC(C)(C)C(O)(CCc1ccc(Cl)cc1)Cn1cncn1` (stereo unspecified), the AC50 is 13.1 µM (active).
Still for that read-out and setting: the result for `O=C(N[C@H](c1ccccc1)[C@@H]1CN2CCC1CC2)c1c(Cl)ccc(C(F)(F)F)c1Cl` reads 23.9 µM (active).
Take `O=[N+]([O-])c1ccc(Oc2ccc(Cl)cc2Cl)cc1`: the compound was classed as inactive.
Take `C[C@]12C=CC3=C4CCC(=O)C=C4CC[C@H]3[C@@H]1CC[C@@H]2O`: the AC50 was 15.6 µM (active).
Take `Oc1ccc2ccc3cccc4ccc1c2c34`: the call was inactive.
Turning to `N#CC(Br)Br`, the compound was classed as inactive.
On the same count and under the same terms, the result for `Cc1ccc(N)c(N)c1` reads “inactive”.

In the next test the target is human Opioid Receptor Delta 1 (Opiate D1), OPRD1 (gene 4985) (UniProt P41143). The test can be described thus: NVS_GPCR_hOpiate_D1: NovaScreen (NVS) G Protein-Coupled Receptor Assay for human Opioid Receptor Delta 1 (Opiate D1) (AID 2283280). In outline:
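Radioligand displacement on membranes from CHO cells expressing the receptor, read by filter scintillation counting 1 h after dosing. Duplicate single-point screen at 25 uM, then concentration series for actives; loss of signal versus DMSO.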
As to `CCC[CH2][Sn]([Cl])([CH2]CCC)[CH2]CCC`, the half-maximal activity concentration (AC50) is 0.593 µM (active).
On to `COP(=S)(OC)SCN1C(=O)c2ccccc2C1=O`, for which the outcome was inactive.
Regarding `[Cl-].[Cl-].[Hg+2]`, the AC50 was 0.275 µM (active).
Regarding `CCOC(=O)[C@]1(c2ccccc2)Oc2ccccc2[C@@H]1N`, the half-maximal activity concentration (AC50) was 16.5 µM (active).
`O=C(N[C@H](c1ccccc1)[C@@H]1CN2CCC1CC2)c1c(Cl)ccc(C(F)(F)F)c1Cl`: the compound was called inactive.
On to `Nc1ccc(N=Nc2ccccc2)cc1`, for which the call was inactive.
As to `CCCCCOC(=O)c1ccccc1C(=O)OCCCCC`, the result was inactive.
For `O=P(OCCCl)(OCCCl)OCCCl`, the outcome was inactive.

The target in another test is human Thromboxane A2 Receptor (TXA2), TBXA2R (gene 6915) (UniProt P21731). The test can be described thus: NVS_GPCR_hTXA2: NovaScreen (NVS) G Protein-Coupled Receptor Assay for human Thromboxane A2 Receptor (TXA2) (AID 2283282).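 Also: actives reduce bound radioligand signal relative to DMSO baseline.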 The method, boiled down: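 Filter scintillation counting of bound radioligand, human platelet protein, 1 h exposure. Single-concentration duplicates (25 uM) first, concentration-response follow-up for actives. Binding loss scored against DMSO baseline.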
Sequence of human Thromboxane A2 Receptor (TXA2), TBXA2R (gene 6915) (P21731 whole entry, looked up): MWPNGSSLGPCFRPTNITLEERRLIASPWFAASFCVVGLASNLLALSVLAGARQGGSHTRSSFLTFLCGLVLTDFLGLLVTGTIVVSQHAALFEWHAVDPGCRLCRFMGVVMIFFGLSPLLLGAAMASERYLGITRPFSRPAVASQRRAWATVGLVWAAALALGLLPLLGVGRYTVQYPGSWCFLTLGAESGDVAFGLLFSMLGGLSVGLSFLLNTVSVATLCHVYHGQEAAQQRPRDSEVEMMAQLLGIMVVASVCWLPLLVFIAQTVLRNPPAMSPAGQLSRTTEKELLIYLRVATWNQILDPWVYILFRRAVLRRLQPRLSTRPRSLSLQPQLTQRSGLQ
As for `CCCCCCCCn1sccc1=O`, the AC50 is 9.13 µM (active).
Same read-out and setting: the result for `CCC[CH2][Sn]([Cl])([CH2]CCC)[CH2]CCC` reads 1.77 µM (active).
Regarding `[Cl-].[Cl-].[Hg+2]`, the compound was called inactive.
For `CC(C)(C)C(O)(CCc1ccc(Cl)cc1)Cn1cncn1` (stereo unspecified), the outcome was inactive.
Same read-out and setting: the result for `CN(C)C(=O)Nc1ccc(Cl)cc1` reads “inactive”.
Consider `Nc1cc(Cl)cc(C(=O)O)c1Cl`, for which the compound was called inactive.
On the same count and under the same terms, with `Oc1ccc2ccc3cccc4ccc1c2c34` the entry was “inactive”.
